Some test systems named below: SR leukemia; RPMI-8226 leukemia; OVCAR-8 ovarian; OVCAR-5 ovarian; OVCAR-4 ovarian; SK-OV-3 ovarian; IGROV1 ovarian; HS 578T breast; NCI/ADR-RES ovarian; T-47D breast; BT-549 breast; SW-620 colon; MCF7 breast; HCT-116 colon; HCC-2998 colon; KM12 colon; MDA-MB-435 melanoma; OVCAR-3 ovarian.
Holding throughout (assay): NCI-60 one-dose screen, 48 h (100 = growth as untreated, 0 = no growth, -100 = all killed)
Conditions in all cases: 10 µM unless noted

Compounds without any hit were thinned out: in the full panel of roughly 83,000, 20% have a hit.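 Percent growth is the endpoint: 0 to 100 indicates growth inhibition (40 means 60% inhibition), 0 means no net growth, and negative values indicate cell death.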 A number with no mark means an inactive call. Active and inactive are the calls of the source. The calls were made as follows: active = growth percent below 10; inactive = the rest.

For `CCOC(=O)c1c(Nc2ccccc2)nn2c(-c3ccc(Br)cc3)ccnc12`, the growth in the assay with SR leukemia was 70.7%; in the assay with RPMI-8226 leukemia, 95.8%; in the assay on OVCAR-8 ovarian, 69.2%; in the assay with OVCAR-5 ovarian it was 80.4%; in the assay on OVCAR-4 ovarian, 53.5%; with SK-OV-3 ovarian, 59.2%. Also, the growth was 71% with IGROV1 ovarian; 62.8% in the assay with HS 578T breast; 59.8% in the assay with NCI/ADR-RES ovarian; 41.3% in the assay with T-47D breast; 104% with BT-549 breast; 78.4% with SW-620 colon. In addition, the growth in the assay on MCF7 breast is 80.9%; in the assay on HCT-116 colon, 42.5%; with HCC-2998 colon it was 87.1%; with KM12 colon it was 78.3%.
Consider `Cc1ccc(/C=C/c2nn3c(-c4ccco4)nnc3s2)cc1`, for which the growth is 77.3% in the assay on SR leukemia; 95.4% with RPMI-8226 leukemia; 100% in the assay with OVCAR-8 ovarian; 100% in the assay on OVCAR-5 ovarian; 102% in the assay on OVCAR-4 ovarian; 115% in the assay with SK-OV-3 ovarian. For the same compound, the growth in the assay on IGROV1 ovarian was 107%; with HS 578T breast, 116%; with T-47D breast, 92.9%; with BT-549 breast, 99.2%; in the assay with MDA-MB-435 melanoma, 97.1%; in the assay with SW-620 colon, 102%. Also, the growth with MCF7 breast is 89.5%; in the assay on HCT-116 colon, 112%; with KM12 colon it was 103%.
Consider `CCCCCc1ccc(S(=O)(=O)N(C(C)=O)c2cccc(-c3csc(N(CCN4CCN(C)CC4)C(C)=O)n3)c2)cc1`, for which the growth was -17.7% (active) in the assay on SR leukemia; -27.8% (active) in the assay on RPMI-8226 leukemia; 60.7% with OVCAR-8 ovarian; 92.2% with OVCAR-5 ovarian; 47.1% in the assay with OVCAR-4 ovarian; 100% in the assay on SK-OV-3 ovarian. Also, the growth is 46.8% in the assay with IGROV1 ovarian; 72.8% in the assay on HS 578T breast; 48.3% in the assay with NCI/ADR-RES ovarian; 50.4% in the assay on T-47D breast; 91.3% with BT-549 breast; -73% (active) in the assay on MDA-MB-435 melanoma. The growth in the assay with SW-620 colon is -26.5% (active); in the assay with MCF7 breast, -66.2% (active); in the assay with HCT-116 colon, -66.2% (active); in the assay on KM12 colon, 27.4%.
In the case of `COc1cc(/C=C/C(=O)c2ccc(NC(=O)COc3cccc4cccnc34)cc2)cc(OC)c1OC`, the growth in the assay on SR leukemia was 11.4%; in the assay with RPMI-8226 leukemia, 12.9%; in the assay on OVCAR-8 ovarian, 79.7%; in the assay on OVCAR-5 ovarian, 128%; with OVCAR-4 ovarian, 84.3%; in the assay with SK-OV-3 ovarian it was 118%. The growth with OVCAR-3 ovarian was 47.9%; with HS 578T breast, 93.8%; with NCI/ADR-RES ovarian, 71.7%; with T-47D breast, 90.2%; in the assay with BT-549 breast it was 81.7%; in the assay with MDA-MB-435 melanoma, 88.3%. Further, the growth in the assay on SW-620 colon is 69.8%; in the assay with MCF7 breast it was 20.6%; in the assay on HCT-116 colon, 23.9%; in the assay on HCC-2998 colon, 112%; in the assay with KM12 colon it was 85.8%.
As to `Cc1cc(-c2ccc3nc(N)sc3c2)nc2ccc3[nH]ncc3c12`, the growth with SR leukemia is 13.7%; in the assay on RPMI-8226 leukemia, 39.6%; in the assay with OVCAR-8 ovarian, 41.2%; in the assay on OVCAR-5 ovarian it was 57.6%; with OVCAR-4 ovarian it was 61.6%; in the assay with SK-OV-3 ovarian, 31.5%. Further, the growth in the assay with IGROV1 ovarian is 33.6%; in the assay on HS 578T breast it was 6.21% (active); in the assay with NCI/ADR-RES ovarian it was 13.6%; with T-47D breast it was 58.5%; with BT-549 breast it was 33%; in the assay with SW-620 colon it was 15.7%. For the same compound, the growth in the assay on MCF7 breast is 21%; with HCT-116 colon, 21.8%; with HCC-2998 colon, 66.3%; in the assay on KM12 colon, 34.6%.
Regarding `COc1cc(-c2nc(SCc3ccc(C)cc3)[nH]c(=O)c2C#N)ccc1OCc1ccccc1`, the growth in the assay on SR leukemia is 125%; with RPMI-8226 leukemia it was 105%; with OVCAR-8 ovarian it was 101%; in the assay with OVCAR-5 ovarian, 105%; in the assay with OVCAR-4 ovarian, 98.1%; in the assay with SK-OV-3 ovarian, 108%. Also, the growth in the assay on IGROV1 ovarian is 116%; with HS 578T breast it was 107%; in the assay on T-47D breast, 109%; in the assay with BT-549 breast, 156%; with MDA-MB-435 melanoma it was 98.2%; with SW-620 colon, 107%. Also, the results for the growth with MCF7 breast, with HCT-116 colon and in the assay on KM12 colon were 94.5%, 112% and 102%, respectively.
Consider `C[C@@H]1C[C@H]2C(=O)OCC(NC(=O)[C@H](Cc3cc(F)cc(F)c3)NC(=O)Nc3ccc(Cl)cc3F)C(=O)N3CCC[C@H]3C(=O)N3CCCC[C@H]3C(=O)N[C@@H](C)C(=O)N2C1` (stereo partly drawn), for which the growth with SR leukemia is 21.8%; with RPMI-8226 leukemia, 12.8%; with OVCAR-8 ovarian, 20%; in the assay on OVCAR-5 ovarian, 31.9%; with OVCAR-4 ovarian, 23.6%; in the assay on SK-OV-3 ovarian, 27.5%. The growth is 40.5% with IGROV1 ovarian; 32.7% with HS 578T breast; 24% in the assay on NCI/ADR-RES ovarian; 28.8% in the assay on T-47D breast; 21.4% in the assay with BT-549 breast; 37.7% with SW-620 colon. Also, the growth was 12.6% in the assay on MCF7 breast, -6.65% (active) with HCT-116 colon, 15.8% with HCC-2998 colon and 36.1% with KM12 colon.
As to `CCOC(=O)c1ccc(N/C=C/C(=O)c2ccccc2)cc1`, the growth in the assay on SR leukemia is 87.8%; with RPMI-8226 leukemia it was 100%; with OVCAR-8 ovarian, 102%; in the assay on OVCAR-5 ovarian, 101%; in the assay on OVCAR-4 ovarian it was 105%; in the assay on SK-OV-3 ovarian, 113%. The growth in the assay with IGROV1 ovarian was 110%; in the assay with HS 578T breast, 113%; with NCI/ADR-RES ovarian, 103%; in the assay on T-47D breast it was 84.6%; in the assay on BT-549 breast it was 114%; with MDA-MB-435 melanoma it was 92.7%. In addition, the growth in the assay on SW-620 colon was 100%; in the assay on MCF7 breast, 88.2%; with HCT-116 colon, 96.5%; in the assay on HCC-2998 colon, 109%; with KM12 colon, 98.5%.

The values are drawn from PubChem BioAssay (NCI).
